Assay results reported in PubChem BioAssay.
A number with no mark means an inactive call. How the calls were made is not given here.

The compounds below were run against Pantothenate synthetase (Mycobacterium tuberculosis (strain ATCC 25618 / H37Rv)) (UniProt P9WIL5) (assay: Coupled enzyme confirmation of inhibitors against recombinant Mtb PanC (AID 375;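 further: 0% = full reaction with vehicle and 100% = no enzyme background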)). Settings: coupled enzyme assay; at 10 µM, active compounds read high.
Pantothenate synthetase (Mycobacterium tuberculosis (strain ATCC 25618 / H37Rv)), sequence (P9WIL5 whole entry, looked up): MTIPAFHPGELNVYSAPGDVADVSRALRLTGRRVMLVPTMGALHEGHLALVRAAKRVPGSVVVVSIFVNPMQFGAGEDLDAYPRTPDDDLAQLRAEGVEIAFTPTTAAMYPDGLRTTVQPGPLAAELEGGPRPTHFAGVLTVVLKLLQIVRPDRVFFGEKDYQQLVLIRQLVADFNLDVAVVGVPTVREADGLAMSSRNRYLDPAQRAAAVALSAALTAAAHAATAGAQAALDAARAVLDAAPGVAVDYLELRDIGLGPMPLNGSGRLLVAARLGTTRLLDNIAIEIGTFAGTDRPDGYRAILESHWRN

For `COc1ccc(N(C)C(=O)CCS(=O)(=O)c2cccc3nonc23)c(OC)c1`, which inhibition is on record?
Its inhibition is 0%.

For `CC(C)CN(C(=O)c1ccc(=O)n(C)n1)c1nc2ccccc2s1`, which inhibition is on record?
The inhibition was 0%.

With `CC(C)Oc1ccc(N2CC(C(=O)Nc3ccccc3F)CC2=O)cc1` (stereo not given) as the compound, how does the inhibition read?
The inhibition was 0%.

For `CCN(CCNC(=O)C1CCN(S(C)(=O)=O)CC1)c1ccccc1`, which inhibition is on record?
Its inhibition is 6%.

With `CCOc1ccc(NC(=O)c2ccccc2O)cc1` as the compound, how does the inhibition read?
The inhibition was 0%.

`Cc1nn(-c2ccccc2)c2sc(C(=O)N3CCOCC3)cc12` was tested. Which inhibition did it give?
The inhibition was 0%.

How did the inhibition turn out when `O=C1CN(c2nc3ccccc3n3cnnc23)CC(=O)N1CCc1ccccc1` was run?
Its inhibition is 4%.

For `CCOC(=O)c1cnn(-c2cc(C)nc3c(-c4ccccc4)c(C)nn23)c1N`, which inhibition is on record?
Its inhibition is 6%.

`Cc1ccc(N(C(=O)c2ccncc2)C2C=CS(=O)(=O)C2)cc1` (stereo not given) was tested. Which inhibition did it give?
Its inhibition is 5%.

`COc1ccc(-c2nc(C#N)c(N3CCN(c4ccccc4)CC3)o2)cc1` was tested. Which inhibition did it give?
Its inhibition is 0%.

For `CS(=O)(=O)N(CC(=O)NCCSCc1cccc(Cl)c1)c1ccc2c(c1)OCO2`, which inhibition is on record?
Its inhibition is 1%.

For `c1ccc(-n2ncc3c(NC4CCCCCC4)ncnc32)cc1`, which inhibition is on record?
The inhibition was 0%.

With `O=C1CN(Cc2ccccc2)C(=NCc2ccco2)S1` as the compound, how does the inhibition read?
The inhibition was 0%.

`CCOc1nc(OCC)nc(N2CCC(C)CC2)n1` was tested. Which inhibition did it give?
Its inhibition is 0%.

`Cc1ccc(C)c(-n2c(Cc3cc(=O)[nH]c(=O)[nH]3)nnc2SCC(=O)NCc2ccco2)c1` was tested. Which inhibition did it give?
Its inhibition is 0%.

`COc1ccc2cc(C#N)c(N3CCN(Cc4nnnn4CCC(C)C)CC3)nc2c1` was tested. Which inhibition did it give?
The inhibition was 8%.

`CC(=O)Nc1cccc(Oc2nc(C)cc(C)c2C#N)c1` was tested. Which inhibition did it give?
The inhibition was 1%.

With `COc1ccc(-c2c(=O)n(OCc3ccccn3)c3ccccc3[n+]2[O-])cc1OC` as the compound, how does the inhibition read?
The inhibition was 3%.

Which inhibition does the source give for `CCOC(=O)C1CCN(C(C)=C2C(=O)c3ccccc3C2=O)CC1` here?
Its inhibition is 2%.

For `Cc1cccc(-n2c(=O)cc(N3CCN(c4ccc(F)cc4)CC3)[nH]c2=O)c1`, which inhibition is on record?
Its inhibition is 0%.

Which inhibition does the source give for `COCCn1nnnc1C(C(C)C)N(Cc1cccnc1)Cc1ccccc1Cl` (stereo not given) here?
The inhibition was 2%.

Which inhibition does the source give for `COc1ccc(-c2ccc(-c3noc(-c4cccs4)n3)c(OC)n2)cc1` here?
The inhibition was 0%.

For `CCc1nnc(NC(=O)c2cccc(C(=O)Nc3nnc(CC)s3)n2)s1`, which inhibition is on record?
The inhibition was 0%.

With `COc1cccc(CN(C(=O)c2cc3ccccc3oc2=O)C2CC2)c1` as the compound, how does the inhibition read?
The inhibition was 8%.

For `CCOC(=O)c1cc(-c2ccc3c(c2)OCO3)nc2onc(C)c12`, which inhibition is on record?
The inhibition was 0%.

For `COc1ccc2c(CC(=O)Nc3nnc(C4CC4)s3)coc2c1`, which inhibition is on record?
The inhibition was 0%.

`CC1CN(S(=O)(=O)c2cccc(C(=O)OCc3cc(=O)oc4cc(O)ccc34)c2)CC(C)O1` (stereo not given) was tested. Which inhibition did it give?
Its inhibition is 7%.

With `Cc1nc2ncnn2c(N2CCC(C(=O)NCC3CCCO3)CC2)c1Cc1ccccc1` (stereo not given) as the compound, how does the inhibition read?
The inhibition was 0%.

How did the inhibition turn out when `Cc1nc(SCCC(=O)O)c2ccccc2n1` was run?
Its inhibition is 6%.

Which inhibition does the source give for `O=C(c1ccccc1)c1ccc(N2CCNCC2)cc1` here?
Its inhibition is 3%.

How did the inhibition turn out when `CN(C)c1nc(N)nc(-c2nc3ccccc3s2)n1` was run?
The inhibition was 0%.

How did the inhibition turn out when `COc1ccc(CN2C(=O)CN=C2Nc2ccc(C)cc2C)cc1` was run?
Its inhibition is 6%.

For `Cc1nnc(SCC(=O)N2CC(=O)Nc3ccccc32)n1-c1ccccc1`, which inhibition is on record?
Its inhibition is 2%.

For `Cc1cc(C)c(NC2=NCC(=O)N2C2CCCCC2)c(C)c1`, which inhibition is on record?
Its inhibition is 0%.

Which inhibition does the source give for `COc1ccc(OC(C)C(=O)N2CC(C)OC(C)C2)cc1` (stereo not given) here?
The inhibition was 10%.

For `O=C(Nc1cccc2ccccc12)c1ccc(Br)o1`, which inhibition is on record?
Its inhibition is 0%.

How did the inhibition turn out when `CCn1ncc(C2=NOC(C(=O)NCc3ccccc3)C2)c1C` (stereo not given) was run?
The inhibition was 6%.

`COc1ccc2c(c1)[nH]c1c(=O)n(CC3CCCO3)cnc12` (stereo not given) was tested. Which inhibition did it give?
The inhibition was 1%.

For `Cc1ccc2c(Cl)cc(Cl)c(OCc3c(C)noc3C)c2n1`, which inhibition is on record?
The inhibition was 0%.

For `N#C/C(=C\c1ccc(O)c(O)c1)C(=O)NCCCc1ccccc1`, which inhibition is on record?
The inhibition was 0%.
